# Source: PubChem BioAssay AID1259343 (VanderVen Lab, College of Veterinary Medicine, Cornell …, 2017)
# The whole screen tested about 6,200 compounds, of which about 2,900 (47%) were called active. So high a share suggests a set chosen from earlier hits. The list shows a part of the results. Values without a mark were called inactive. No stated cut-off is given here; in the data, active means inhibition above about 50%; inactive means the rest.
# Assay: Mycobacterium tuberculosis growth inhibition, primary screen (AID 1259343)
# Details: inhibition: at 10 µM, hits give high values; outcome: 10 uM
row,Compound,inhibition
1,O=S(=O)(Nc1ccc(Br)cc1)c1ccc(Cl)s1,95.3% (active)
2,COc1ccc(-c2cc(C(=O)O)n3nc(C(C)(C)C)cc3n2)cc1,53.5% (active)
3,O=C(Nc1cccc(-c2cccc(F)c2)c1)C1CCN(Cc2cccs2)CC1,36.5%
4,Cc1ccc(C)c(C=CC(=O)c2ccc(O)cc2)c1,98.6% (active)
5,CN(Cc1cccc(C(F)(F)F)c1)C(=O)c1cn(Cc2ccccc2Cl)nn1,20.9%
6,COc1ccc(F)cc1-c1csc(-c2ccc(NC(=O)C3CC3)cc2)n1,71.9% (active)
7,N#CC(=Cc1ccc2c(c1)OCCO2)C(=O)Nc1ccc(SC(F)F)cc1,84.4% (active)
8,COc1ccc(-n2nnc3c(SCC(N)=O)ncnc32)cc1,14.3%
9,Fc1ccccc1OCC1CCCN(Cc2nc(-c3cccs3)no2)C1 (centres undefined),47%
10,COc1ccc(C(=O)COC(=O)c2ccccc2[N+](=O)[O-])cc1OC,-15.5%
11,CCOC(=O)C1CCCN(C(=O)c2cc(-c3cccc(OC)c3)nc3cc(-c4ccccc4)nn23)C1 (centres undefined),1.82%
12,CCS(=O)(=O)c1ccc(-c2cccc(NS(=O)(=O)c3ccc(C)cc3C)c2)nn1,99.5% (active)
13,CC(C)c1cccc(Nc2nnc(C(O)c3ccccc3)s2)c1 (centres undefined),68.4% (active)
14,C=CCNc1nnc(Sc2ncccc2[N+](=O)[O-])s1,98.3% (active)
15,CSc1ccc(Cn2c(C)c(C(=O)NCc3cccc([N+](=O)[O-])c3)sc2=O)cc1,24.4%
16,Clc1ccc(NN=C2CCN(Cc3ccccc3)CC2)cc1,94.7% (active)
17,COc1ccc2cc(C3CN(Cc4noc(C5CC5)n4)CCO3)ccc2c1 (centres undefined),23.6%
18,N#CC1=C(N)SC(N)=C(C#N)C1c1ccc(-c2ccccc2)cc1,14.3%
19,Cn1nccc1CNC(=O)c1ccc(COc2cc(Cl)ccc2Cl)o1,35%
20,O=C(Nc1ccc(C(F)(F)F)[nH]c1=O)c1ccccc1,-22.3%
21,NC(Cc1ccccc1)c1csc(Nc2ccc(C(F)(F)F)cn2)n1 (centres undefined),86.1% (active)
22,CCCCn1nc(C)c(C(=O)NCc2ccc(Cl)s2)c1Cl,-14.6%
23,Clc1cccc(-c2csc(NC3CC3)n2)c1,44.2%
24,CC(=NCCCn1ccnc1)c1c(-c2ccccc2)[nH]n(-c2nc3ccccc3s2)c1=O,52.5% (active)
25,Cc1ccccc1OCC(=O)Nc1ccc(-n2ccnc2)cc1C(F)(F)F,8.11%
26,CC(Cc1n[nH]c(=S)o1)c1ccccc1 (centres undefined),36.9%

row,Compound,inhibition
1,Cc1cc(OCC(=O)NCc2ccc(-c3ccc(Br)cc3)o2)no1,56.9% (active)
2,Clc1ccc(Cn2ccnc2CNc2ccccc2)c(Cl)c1,28.2%
3,c1cc(-c2cc3ccccc3o2)cc(-n2cnnc2)c1,74.5% (active)
4,CN(N=Cc1sc2ccccc2c1O)c1ccccc1,-9.99%
5,CC(Nc1nccc(C(F)(F)F)n1)c1ccc(C#N)cc1 (centres undefined),22.5%
6,COc1ccc(C2N=C(c3ccccc3C)NO2)cc1O (centres undefined),inactive
7,O=C(NCCC(=O)N1CCOC(COCc2ccc(F)cc2Cl)C1)OCc1ccccc1 (centres undefined),61% (active)
8,CCCNC(=O)CSc1nc2ccccc2o1,-21.7%
9,CN1CCc2c(sc(NC(=O)c3ccco3)c2-c2nc3ccccc3s2)C1,inactive
10,CCN(CC)c1ccc(N2C(=O)CNC2=S)cc1,54.3% (active)
11,CCCc1cc(C(=O)N2C[C@H]3CC=C(C)C[C@H]3C2)ccn1,76% (active)
12,CCCCNC(=S)NN=Cc1ccc(C)o1,81.2% (active)
13,CCNc1nc(C(=O)N(C)Cc2ccc(Br)o2)cs1,8.37%
14,O=C(Nc1ccc(Oc2ccccc2Cl)cc1)N1CCOC2CCCCC21 (centres undefined),26.2%
15,C/C(=C/C(=O)C(C#N)c1nc2cc(Cl)ccc2s1)C1CC1 (centres undefined),63.6% (active)
16,COc1ccc(NC(=O)N2CCCC(C(=O)c3sccc3C)C2)cc1OC (centres undefined),23.7%
17,CN(Cc1nc(-c2ccc3c(c2)OCO3)no1)CC1COc2ccccc2O1 (centres undefined),inactive
18,CC(C)(C#N)C(=O)Nc1cc(-c2ccccc2F)no1,88.7% (active)
19,O=S(=O)(Nc1ccccc1I)c1ccc(C(F)(F)F)cc1,41.5%
20,O=C(c1ccc(C(F)(F)F)c(F)c1)N1CCC(Cc2ccc(F)cc2)CC1,87% (active)
21,CC(C)c1ccc(Nc2cc3c(cn2)cc(-c2cccnc2)n3C)cc1,47.9%
22,CC(C)c1ccc(Oc2ccc3nnnn3n2)cc1,55.6% (active)
23,O=C(C=Cc1ccc2c(c1)OCO2)c1ccc(Cl)cc1Cl,73.5% (active)
24,O=C(CN1CCCCCC1)Nc1ccc(C(F)(F)F)cc1,71.2% (active)
25,COc1cc(C(C)=O)ccc1Oc1cnccn1,3.02%
26,CCc1c(C)nc(-n2nc(C)cc2NC(=O)c2ccco2)[nH]c1=O,100% (active)

row,Compound,inhibition
1,O=C(NNc1cccc(Cl)c1)[C@@H]1CCCN1c1nccc(Nc2ccccc2)n1,91.9% (active)
2,COc1cccc(OC)c1OCCOc1ccc(C)cc1Br,76.4% (active)
3,COC1CCN(c2ccc(-c3nc(CCCc4ccccc4)no3)cn2)CC1,51.1% (active)
4,CC(C)c1nc(CNC(=O)c2cc(COc3c(F)cccc3F)on2)cs1,23.3%
5,CCOc1cccc(OCCOc2cccc(Br)c2)c1,36.5%
6,O=C(Cc1cc(-c2cc3ccccc3o2)on1)NCc1cccs1,28.1%
7,Cc1nc(N2CCCC(C)C2)c2cnn(-c3ccc(F)cc3)c2n1 (centres undefined),23.5%
8,COc1cccc(COc2coc(CN3CCCN(S(=O)(=O)c4ccc(OC(F)(F)F)cc4)CC3)cc2=O)c1,10.6%
9,O=C1C(=Cc2ccc(N3CCCCC3)cc2)COc2ccccc21,53% (active)
10,CCOC(C)c1nc(CSc2ncnc3c2cnn3C)cs1 (centres undefined),40%
11,CCOC(=O)c1ccc(NC(=O)N2CCc3nc(Cc4ccccc4OC)nc(N4CCOCC4)c3C2)cc1,61.8% (active)
12,Brc1ccc(-c2ccc(C=NNC3=NCCCCC3)o2)cc1,92.4% (active)
13,Nc1ccc(N=Nc2ccccc2)c(N)n1,93.8% (active)
14,CC(C)C(NC(=O)C1=Cc2ccccc2OC1)c1cccs1 (centres undefined),5.93%
15,Ic1ccc(OCCN2CCc3ccccc3C2)cc1,46.5%
16,O=C(CSc1nc2ccccc2s1)NCCN1C(=O)SC(=Cc2ccc3c(c2)OCO3)C1=O,4.39%
17,Cc1sc(C(=O)N2CCOC(C(N)=O)C2)cc1-c1ccc(F)cc1 (centres undefined),5.13%
18,O=c1c(Oc2ccccc2)coc2cc(O)ccc12,88.5% (active)
19,CN1CCc2c(sc(NC(=O)c3cccs3)c2-c2nc3ccccc3s2)C1,45.1%
20,CCOC(=O)CSc1ccc(NC(=O)c2ccc(C)cc2)nn1,93.7% (active)
21,CN(C(=O)Nc1nc2ccc(F)cc2s1)C1CCCc2ccccc21 (centres undefined),74.2% (active)
22,CSc1ccccc1OCc1cc(C(=O)N(C)Cc2ccc(F)cc2)no1,15.7%
23,Cc1cccc(NC(=O)c2cc(Oc3ccc([N+](=O)[O-])cc3F)n(C)n2)c1,35.6%
24,COc1ccc2cc(C(=O)NNC(=O)c3ccccn3)c(C)nc2c1,0.1%
25,N#Cc1ccc(CON=Cc2ccccc2OC(F)F)cc1,52.2% (active)
26,CCOc1ccc(OCCCOc2cccc(C)c2C)cc1,73.5% (active)

row,Compound,inhibition
1,CCNC(=O)c1ccccc1OCc1cccc(Br)c1,19.8%
2,Fc1ccc(-c2[nH]ncc2CN2CCC(c3ccccc3F)C2)c(F)c1 (centres undefined),84.8% (active)
3,CCOC(=O)c1ccc(NC(=O)N2CCN(C(=O)c3cc4ccoc4n3Cc3cccc(OC)c3)CC2C)cc1 (centres undefined),85.9% (active)
4,COc1ccc(Nc2c([N+](=O)[O-])ccc3c2=NC2(CCCCC2)N=3)cc1,47.2%
5,C/C(=N/OC(=O)c1ccc(-c2ccccc2)cc1)C(C)(C)C,65.6% (active)
6,CCNC(=O)CCC(=O)Nc1ccc(OC2CCCC2)c(F)c1,92.8% (active)
7,NC(N)=NN=C1c2ccccc2-c2ccccc21,-74.8%
8,Fc1ccccc1Cc1noc(CN2CCN(c3cccc(C(F)(F)F)c3)CC2)n1,34.2%
9,COc1cc(NC(=O)c2ccc3c(c2)NC(=O)C(C)S3)cc(OC)c1 (centres undefined),31.5%
10,COc1cccc(-c2ccc(NC(=O)C3CCCN(Cc4nccs4)C3)cc2)c1 (centres undefined),48.2%
11,CC1CC1C(=O)NC(C)C12CC3CC(CC(C3)C1)C2 (centres undefined),55.2% (active)
12,Cc1ccc(-c2noc(-c3ccc(Br)o3)n2)cc1,55.7% (active)
13,CC(=O)c1nnc2c(-c3ccccc3)c(C)nn2c1C,89.5% (active)
14,Cc1ccc(S(=O)(=O)CCC(=O)Nc2ccc(C)c(C)c2)cc1,68% (active)
15,CCCC(Nc1nc(-c2cccnc2)nc2c1cnn2C)c1cccs1 (centres undefined),27.3%
16,Cc1nc(COc2ccc3c(-c4ccccc4F)noc3n2)cs1,62.8% (active)
17,CC(NC(=O)c1ccccc1F)c1ccc2c(c1)OCCO2 (centres undefined),36.9%
18,Cc1nn2c(=O)[nH]c(SCc3cccnc3)nc2c1-c1ccccc1,33.2%
19,Cc1nn(C)cc1CN(C)C(=O)c1cccc(Cl)c1,101% (active)
20,COc1ccc(C=NOCc2ccc(Cl)c(Cl)c2)c(OC)c1,32.8%
21,CCCCCCc1ccc(C(=O)N2CCSC2c2ccncc2)cc1 (centres undefined),95.1% (active)
22,NC(=O)c1cccc(COc2cc(Cl)cc(Cl)c2)c1,49.7%
23,O=C(CC12CC3CC(CC(C3)C1)C2)N=C1N=C2C=CC=CN2Cc2ccccc21,-15.7%
24,Cc1nc(-n2nc(-c3cccs3)cc2N)[nH]c(=O)c1C,92.4% (active)
25,Cn1cc(-c2nn(-c3ccccc3)cc2C=NNC(N)=S)c2ccccc21,16.3%
26,CNc1cccc(-c2ccc(O)cc2)n1,33.6%
